An excerpt weighted towards active compounds, which were near 2.3% of everything screened.
Nrf2 inh = Nrf2 pathway inhibition; A549 ARE-Fluc reporter, luciferase luminescence, 18-24 h; Potency, µM (titrated, usually from 46 µM), without a hit: at the top dose activity change, negative = inhibition, most hits filed as inhibitors; hit rate 2.1% among 360,000; AID 504444; further: potency means the concentration at half of the fitted maximal effect; on the % scale 0 is the no-effect control and ±100 the full control effect; nearly all actives have a fitted effect of over 60% in size
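Nrf2 activity is the BugLite luminescence, read 15 min after reagent at room temperature, following CellTiter-Fluor cytotoxicity readout (30 min, 37C). Compound titrations were applied for 18-24 h to 5000 A549 ARE_Fluc cells/well in 5% FBS OPTI-MEM.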
Apoferritin bind = binds horse apoferritin like a general anesthetic; P02791; apoferritin/1-aminoanthracene competitive binding, fluorescence; Potency, µM (doses to about 77.5 µM), for inactives: at the top dose activity change, negative = displacement, most hits filed as inhibitors; hit rate 0.074% among 350,000; AID 485281; further: potency means the concentration at half of the fitted maximal effect; on the % scale 0 is the no-effect control and ±100 the full control effect; nearly all actives have a fitted effect of over 20% in size
Target sequence (P02791 2-175 limits assumed): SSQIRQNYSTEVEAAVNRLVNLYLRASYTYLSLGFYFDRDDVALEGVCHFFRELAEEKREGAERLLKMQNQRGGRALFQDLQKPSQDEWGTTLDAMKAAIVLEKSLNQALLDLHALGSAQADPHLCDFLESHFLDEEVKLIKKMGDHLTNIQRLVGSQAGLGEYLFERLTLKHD
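In PBS, apoferritin at 10 uM is loaded with 1-AMA from a 50% saturated solution. After 10 min of compound exposure at ambient temperature, reduced 535 nm fluorescence indicates probe displacement.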
Nrf2 ARE act = activates Nrf2 signaling; AREc32 ARE-luciferase reporter (MCF7-derived line), luminescence, 24 h; Potency, µM (doses to about 46.1 µM), for the others: at the highest dose activation, hits mostly activators; hit rate 0.31% among 410,000; AID 624171; further: potency means the concentration at half of the fitted maximal effect; % of control where 0% means no effect; nearly all actives have a fitted effect of over 65% in size
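Luminescent ARE reporter assay in AREc32_Fluc cells: overnight plating at 37 deg C, 24 hr compound incubation, Steady-Glo added, 30 min RT before reading.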
A549 viability = counter-screen for Nrf2 inhibitors: cytotoxicity in A549 cells. AID 504648. Potency, µM (highest dose often 46 µM), for the others: at the top dose activity change, negative = cytotoxicity, most hits filed as inhibitors. hit rate 0.16% among 390,000. A549 ARE-Fluc cells, CellTiter-Fluor viability, 18-24 h; further: potency means the concentration at half of the fitted maximal effect; on the % scale 0 is the no-effect control and ±100 the full control effect
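Cytotoxicity counterscreen: CellTiter-Fluor fluorescence was measured in A549 ARE_Fluc cells after 18-24 h of compound exposure in a concentration series. The subsequent BugLite luminescent read reports ARE-luciferase activity.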
Giardia killer = Giardia lamblia killing; Giardia lamblia trophozoite viability; activity change, % at 7.66 µM, hits read low; hit rate 0.15% among 340,000; AID 540267; in the data active means activity change below about -80%; inconclusive means between about -30% and that limit;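 further: parasites exposed to compound for two days anaerobically before the ATP read; on the % scale 0 is the no-effect control and ±100 the full control effect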
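ATP-content bioluminescence gauges trophozoite survival. Cells (100/well) receive compound and incubate anaerobically for 48 hrs at 37 deg C; detection reagent follows for 15-30 min at room temperature.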
mIDH1 inhibitor = blocks human mutant IDH1 R132H enzyme; hit rate 0.093% among 390,000; IDH1-R132H enzyme, NADPH consumption, diaphorase/resazurin fluorescence; AID 602179; Potency, µM (doses to about 76.6 µM), for inactives: at the top dose activity change, negative = inhibition, usual class: inhibitors; O75874; further: potency means the concentration at half of the fitted maximal effect; on the % scale 0 is the no-effect control and ±100 the full control effect; nearly all actives have a fitted effect of over 65% in size
Target sequence (O75874 whole entry R132H, stated change not applied): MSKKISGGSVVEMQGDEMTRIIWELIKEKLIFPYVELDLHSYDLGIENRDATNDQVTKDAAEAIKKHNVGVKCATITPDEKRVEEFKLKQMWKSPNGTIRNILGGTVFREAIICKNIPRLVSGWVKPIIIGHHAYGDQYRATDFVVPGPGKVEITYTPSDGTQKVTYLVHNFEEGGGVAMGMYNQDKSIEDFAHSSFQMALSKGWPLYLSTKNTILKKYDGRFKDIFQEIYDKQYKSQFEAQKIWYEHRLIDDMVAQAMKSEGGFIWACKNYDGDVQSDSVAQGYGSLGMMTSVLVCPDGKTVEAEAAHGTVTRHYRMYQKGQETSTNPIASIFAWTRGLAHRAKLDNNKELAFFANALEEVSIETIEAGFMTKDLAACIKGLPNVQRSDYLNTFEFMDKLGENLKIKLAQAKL
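IDH1-R132H (0.5 ug/mL) preincubated 30 min with compound, then NADPH (0.016 mM) and alpha-KG (2 mM) added; 80 min at RT, pH 7.5. Remaining NADPH coupled via diaphorase/resazurin to fluorescence (540/590 nm); concentration-response curves normalized to no-enzyme control.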
* marks the source's active call; other numbers are inactive results; ? = inconclusive; . = no result shown; ! = not confirmed by another sample; [ ] = remark or other dose. Unless noted, the call rests on the fitted dose curve; in most records, active means well fitted curve in the direction sought with a large enough effect; inconclusive means small, poorly fitted or top-dose-only effect, or another doubt; inactive means no such curve, though single readings can be large; an effect the other way counts as inactive or inconclusive.

SMILES	Nrf2 inh	Apoferritin bind	Nrf2 ARE act	A549 viability	Giardia killer	mIDH1 inhibitor
CCOC(=O)[C@]12CCC=C1N(Cc1cccc3ccccc13)C(=O)[C@H](CC(=O)NCCC(C)C)C2	.	.	-1%	.	.	.
Cc1ccc(C(=O)Nc2nnc(SCC(=O)N3CCCc4ccccc43)s2)cc1	?	-12%	-2%	10%	-125*	7%
COc1ccc(CNc2ncnc3c2[nH]c2cc(OC)c(OC)cc23)cc1	-16%	2%	6%	1%	23	-9%
COc1ccc2[nH]c3c(c2c1)CCN1C(=O)C(CC(=O)NCC24CC5CC(CC(C5)C2)C4)C[C@H](C(=O)N2CCOCC2)[C@@]31CCC1CCCC1 (some centres not stated)	21µM*	.	-1%	-20%	14	-2%
Cc1cccc(/C=C(\c2nc3ccccc3[nH]2)S(=O)(=O)c2ccccc2)c1	23µM*	-9%	?	?	-27	4%
O=C(Nc1cccc(-c2nnc(-c3ccco3)o2)c1)c1ccccc1	?	-19%	2%	2%	0	1%
c1ccc(Cc2nnc(N3CCCCC3)c3ccccc23)cc1	18µM*	?	2%	?	4	2%
CS(=O)(=O)c1ccc(CNC(=O)C2(C(F)(F)F)C/C(=C\Cc3ccccc3)CCCO2)cc1 (configuration not stated)	18µM*!	?	4%	9%	13	0%[38.3 µM]
CC1CCC(C(C)C)C(OC(=O)Cn2c(-c3ccc(Cl)cc3)[n+](C)c3ccccc32)C1 (configuration not stated)	?	2%	-3%	?	5	0%
O=C(CCl)NCCCCCCCCCNC(=O)CCl	-13%	-11%	11µM*	?	-16	1%
CCN(CC)/C(Sc1ccccc1)=C(\C(Cl)=C(Cl)Cl)[N+](=O)[O-]	-3%	-7%	5%	-1%	1	12%
COc1ccc(S(=O)(=O)Nc2ccc3ccccc3c2)cc1C	21µM*	-1%	4%	-15%	-3	1%
CCCCCOc1ccc(C(=O)CCN2CCOCC2)cc1	?	?	20µM*	-6%	-10	-7%
CN(C)c1ccc(C=c2c3cc([N+](=O)[O-])ccc3n3c2cc(-c2ccccc2)[n+]3C)cc1	8.2µM*	.	-4%	?	-11	3%
COc1ccc(S(=O)(=O)NC2CCCCC2)cc1-n1cnnn1	0%	-8%	0%	-6%	12	3%
CCc1nnc(NC(=O)/C=C/c2ccco2)s1	20%	2%	4.5µM*	?	-10	-11%
CCCCCCc1nc2ccccc2c(=O)n1NC(=O)c1c(O)c2c(n(CC(C)C)c1=O)CCCC2	21µM*	-13%	0%	?	-7	5%
O=S(=O)(c1ccc(Cl)cc1)N1CCC(O)(CN2CCN(Cc3ccccc3)CC2)CC1	-19%	-8%	0%	-15%	30	6%
COc1ccc(N(C)C(=O)c2cc3c(s2)-c2c(C)cccc2OC3)c(OC)c1	21µM*	7%	4%	15%	31	3%
COc1ccccc1N1CCN(C(=O)CSc2ncnc3scc(-c4ccccc4)c23)CC1	18µM*	-11%	2%	-3%	-4	0%
Cc1ccc(-c2csc(NC(=O)C3CCN(S(=O)(=O)c4cccs4)CC3)n2)cc1	?	6%	3%	-1%	6	3%
Cc1ccc(C(C)(C)C)cc1S(=O)(=O)N1CC(=O)Nc2ccccc21	26µM*	-19%	2%	?	-10	0%
O=C(Nc1cccc(S(=O)(=O)N2CCCCC2)c1)c1ccc(S(=O)(=O)C(F)F)cc1	18µM*	-19%	0%	-19%	-2	2%
CC(C)(C)OC(=O)NCCCCCc1cn([C@@H](CO)C(=O)NCCCCCCCCCCC(=O)N2CCN(C(=O)OC(C)(C)C)CC2)nn1	7.3µM*	.	-3%	?	9	2%[38.3 µM]
Nc1nc2ccc([N+](=O)[O-])cc2[nH]1	-4%	3%	0%	-14%	-5	-9%
SMILES	Nrf2 inh	Apoferritin bind	Nrf2 ARE act	A549 viability	Giardia killer	mIDH1 inhibitor
COc1ccc(-c2nc3c(C)cc(Br)cn3c2Cc2cccc(Cl)c2)cc1OC	.	.	9%	.	.	.
O=C(Nc1ccc(Br)cc1)c1cccc(OC(=S)N2CCOCC2)c1	16µM*	7%	3%	-15%	-5	8%
COC(=O)c1ccc2nc(-c3ccc(OC)c(OC)c3)c(CC3CCCCC3)n2c1	.	.	6%	.	.	.
Cc1nn(C)cc1C(C)NC(=O)c1cc(COc2c(F)cccc2F)on1 (configuration not stated)	-15%	4%	0%	3%	3	17%
COc1ccc(C2Nc3ccccc3C(=O)N2CCc2ccc(Cl)cc2Cl)cc1COc1ccc(NC(C)=O)cc1 (configuration not stated)	-16%	.	.	6%	.	.
CCCC(c1nnnn1CC1CCCO1)N1CCN(c2cc(Cl)ccc2C)CC1 (configuration not stated)	26µM*	32%	3%	?	21	4%
COc1ccc(/C=N\NC(=O)COc2ccc(C(C)(C)C)cc2)cc1Cn1nc(C)cc1C	.	?	14%	15µM*	-9	-2%
Nn1cnnc1SCC(=O)Nc1ccc(C2CCCCC2)cc1	14%	7.1µM*	0%	-13%	-13	0%
CCC(NC(=O)Nc1nnc(C(F)(F)F)s1)(C(F)(F)F)C(F)(F)F	3.7µM*	?	0%	7.3µM*	1	4%
CCOC(=O)c1cnc2ccc(OC)cc2c1NCCc1ccccc1	23µM*	34%	-1%	?	.	.
O=C(Nc1ccc(F)c(Cl)c1)c1cc(S(=O)(=O)N2CCCc3ccccc32)ccc1F	.	-9%	2%	3%	.	-3%
Nc1c(N(CCC2=CCCCC2)C(=O)COc2ccc(F)cc2Cl)c(=O)[nH]c(=O)n1Cc1ccccc1	23µM*	.	0%	?	-12	-5%
COc1cccc(CNC(=O)C2CCN(c3nnc(-n4c(C)ccc4C)s3)CC2)c1	-9%	-7%	25%	4%	.	.
CC1CCC2C(C)C3C(CC4[C@@H]5CC=C6C[C@@H](O)CC[C@]6(C)C5CC[C@]34C)N2C1 (some centres not stated)	.	-16%	.	.	.	.
COc1ccc(CC2C(=O)NC(C)C(=O)N(C)C3Cc4ccc(cc4)Oc4cc(ccc4O)CC(C(=O)NC(C)C(=O)NC(C)C(=O)N2C)N(C)C3=O)cc1 (configuration not stated)	1.6µM*	.	-2%	2.3µM*	-6	1%
C[n+]1c(/C=C/c2ccc3c(c2)OCO3)ccc2ccccc21	?	-10%	3%	0%	8	1%
Cn1c2c(c(=O)n(C)c1=O)C(C(F)(F)F)(C(F)(F)F)N=C(c1ccc(Cl)cc1)N2	2.3µM*	-10%	1%	5.8µM*	11	-1%
COc1ccc(OCCN2CCN(C(=O)c3ccc(OC)cc3)CC2)cc1	10µM*	-2%	0%	-13%	1	8%
Cc1ccccc1S(=O)Cc1ccc(C(=O)N2CCN(c3cccc(C)c3C)CC2)o1 (configuration not stated)	?	-2%	-3%	-13%	.	.
Cc1ccc(Cl)cc1NC(=O)CSC1=Nc2ccccc2C2=NC(Cc3ccccc3)C(=O)N12 (configuration not stated)	.	-2%	0%	-13%	.	0%
